Our source for the Potency and outcome values is PubChem BioAssay (Tox21).

Records with an inconclusive call do not appear. A call without a number means that no potency is given here. Activity calls are given as the source filed them. The call rests on the fitted dose curve.

Sequence of Acetylcholinesterase (Homo sapiens) (P22303 whole entry, looked up): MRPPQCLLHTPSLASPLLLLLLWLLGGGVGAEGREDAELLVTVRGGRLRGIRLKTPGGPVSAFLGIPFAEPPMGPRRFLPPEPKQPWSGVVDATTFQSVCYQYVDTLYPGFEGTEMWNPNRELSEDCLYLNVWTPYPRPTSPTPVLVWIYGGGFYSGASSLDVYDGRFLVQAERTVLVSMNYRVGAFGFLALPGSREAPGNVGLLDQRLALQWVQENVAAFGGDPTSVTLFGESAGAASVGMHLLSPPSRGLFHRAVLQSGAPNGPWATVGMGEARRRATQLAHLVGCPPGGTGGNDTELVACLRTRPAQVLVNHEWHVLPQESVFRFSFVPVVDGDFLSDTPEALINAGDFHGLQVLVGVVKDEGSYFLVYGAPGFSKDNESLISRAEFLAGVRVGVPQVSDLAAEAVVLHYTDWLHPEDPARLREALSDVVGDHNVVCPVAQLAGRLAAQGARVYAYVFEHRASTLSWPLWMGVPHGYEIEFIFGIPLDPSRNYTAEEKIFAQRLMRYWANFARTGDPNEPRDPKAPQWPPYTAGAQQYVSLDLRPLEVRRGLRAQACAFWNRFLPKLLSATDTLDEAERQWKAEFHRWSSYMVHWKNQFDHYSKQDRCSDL

One test concerns the target Acetylcholinesterase (Homo sapiens) (UniProt P22303). Nature of the test: Acetylcholinesterase (AChE) small molecule antagonists: fluorescence cell-based qHTS assay (AID 1347398). Further: nearly all actives have a fitted effect of over 50% in size. The settings on record: SH-SY5Y cells; Potency: AChE activity; outcome: AChE activity; series mostly up to 115 µM. The method, boiled down: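 SH-SY5Y, 2,000 cells/well, attached overnight; cmpd 30 min 37 C; acetylthiocholine/Thiolite Green cocktail 40 min RT; fluorescence Ex/Em 490/520 nm.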
`CCCC(=O)Nc1ccc(O)c(C(C)=O)c1`: the Potency entry was “inactive”.

Consider `CC(C)c1ccc2ncccc2c1`, for which the Potency result was “inactive”.

On to `O=S(=O)(O)c1ccc(O)cc1`, for which the Potency entry is “inactive”.

In the case of `CCOc1cccc(-n2cc(C(=O)N3CCN(c4cc(C(=O)O)c5ccccc5c4)CC3)nc2-c2ccc(C)cc2)c1`, the Potency result was “inactive”.

As to `CC1(C)C(=O)N(Cl)C(=O)N1Br`, the Potency result is “inactive”.

`CC(C)(C)C1CCC(O)CC1` (stereo not given): the Potency entry is “inactive”.

As for `CCC(C)(C)CC`, the Potency result is “inactive”.

As for `CC(COc1ccc(C(C)(C)C)cc1)OS(=O)OCCCl` (stereo not given), the Potency entry was “inactive”.

As for `O=c1[nH][nH]c2ccccc12`, the Potency result is “inactive”.

With `CC1=C(O)C(=O)OC1C` (stereo not given), the Potency entry was “inactive”.

Regarding `Cc1c(Nc2ncccc2C(=O)O)cccc1C(F)(F)F`, the Potency entry was “inactive”.

In the case of `CC(=O)c1c(C)c([N+](=O)[O-])c(C(C)(C)C)c([N+](=O)[O-])c1C`, the Potency result is “inactive”.

`CC(C)OC(=O)CCCCC(=O)OC(C)C`: the Potency result is “inactive”.

On to `CNCCCCOc1ccccc1Cc1ccccc1`, for which the Potency result was “inactive”.

Take `COC(=O)c1ccccc1C(=O)O`: the Potency entry is “inactive”.

In the case of `Cc1cc(O)c(Cl)cc1C`, the Potency entry was “inactive”.

With `Cc1ccccc1C(=O)Nc1ccc(C(=O)N2CCCC(O)c3cc(Cl)ccc32)c(C)c1` (stereo not given), the Potency entry was “inactive”.

In the case of `CC(=O)OCC(=O)[C@H]1CC[C@H]2[C@@H]3CCC4=CC(=O)CC[C@]4(C)[C@H]3CC[C@]12C`, the Potency entry was “inactive”.

Take `CC(C(=O)O)c1cccc(Oc2ccccc2)c1` (stereo not given): the Potency entry is “inactive”.

Regarding `CCCCOC(=O)CC#N`, the Potency result was “inactive”.

Turning to `C=CCSSCCC`, the Potency result is “inactive”.

As to `C/C(=C\c1ccc(C(=O)O)cc1)c1ccc2c(c1)C(C)(C)CCC2(C)C`, the Potency result was “inactive”.

For `C/C=C(C)/C=C/C=C(C)C`, the Potency entry was “inactive”.

`C[C@]12CC[C@@H]3c4ccc(O)cc4CC[C@H]3[C@@H]1CC[C@H]2O`: the Potency result is “inactive”.

As for `CC(C)=CC(C)(C)C`, the Potency result was “inactive”.

As to `OC[C@]1(O)OC[C@@H](O)[C@H](O)[C@@H]1O`, the Potency entry was “inactive”.

`CC/C=C\C/C=C\C/C=C\CCCCCCCC(=O)OCC`: the Potency entry was “inactive”.

Regarding `CCC(=O)O[C@]1(C(=O)SCF)[C@H](C)C[C@H]2[C@@H]3C[C@H](F)C4=CC(=O)C=C[C@]4(C)[C@@]3(F)[C@@H](O)C[C@@]21C`, the Potency result was “inactive”.

With `CCNC(=O)N1CCN(CCCC(c2ccc(F)cc2)c2ccc(F)cc2)CC1`, the Potency entry is “inactive”.

`NS(=O)(=O)c1ccccc1OC(F)(F)F`: the Potency entry was “inactive”.

On to `O=C1CCCCCCCCCCC1`, for which the Potency entry was “inactive”.

On to `O=C(O)C1(C(=O)O)CCC1.[NH2-].[NH2-].[Pt+2]`, for which the Potency entry is “inactive”.

Take `CC(C)CCCCCCOC(=O)c1ccc(C(=O)OCCCCCCC(C)C)c(C(=O)OCCCCCCC(C)C)c1`: the Potency result was “inactive”.

With `NCCc1ccc(O)c(O)c1`, the result was inactive.

Regarding `C#Cc1cccc(Nc2ncnc3cc(OCCOC)c(OCCOC)cc23)c1`, the Potency entry is “inactive”.

Consider `CC1(C)SC(C)(C)SC(C)(C)S1`, for which the Potency entry was “inactive”.

Turning to `CCOCCOCCOCC`, the Potency entry was “inactive”.

Turning to `c1cc(C(c2ccc(OCC3CO3)cc2)C(c2ccc(OCC3CO3)cc2)c2ccc(OCC3CO3)cc2)ccc1OCC1CO1` (stereo not given), the Potency result is “inactive”.

As for `CCCCN(CCC(=O)OCC)C(C)=O`, the Potency entry was “inactive”.

Consider `CC1=C(C/C=C(\C)CCC[C@H](C)CCC[C@H](C)CCCC(C)C)C(=O)c2ccccc2C1=O`, for which the Potency entry is “inactive”.

The target is the same in another test. Nature of the test: Acetylcholinesterase (AChE) small molecule antagonists: enzyme-based qHTS assay with human liver microsomes (AID 1347399). Further: nearly all actives have a fitted effect of over 60% in size. As to conditions: Potency: qHTS inhibition; outcome: qHTS inhibition; series mostly up to 115 µM. The method, boiled down: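 Recombinant human AChE (50 mU/mL in the enzyme mix) and human liver microsomes (0.25 mg/mL final) were preincubated with compound and NADPH (0.25 mg/mL final) for 30 min at 37 C. Acetylthiocholine/DTNB was then added; thiocholine was read colorimetrically after 10 min at room temperature.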
On to `CCCC(=O)Nc1ccc(O)c(C(C)=O)c1`, for which the Potency entry is “inactive”.

For the molecule `CC(C)c1ccc2ncccc2c1`, the Potency result is “inactive”.

In the case of `O=S(=O)(O)c1ccc(O)cc1`, the Potency result was “inactive”.

In the case of `CCOc1cccc(-n2cc(C(=O)N3CCN(c4cc(C(=O)O)c5ccccc5c4)CC3)nc2-c2ccc(C)cc2)c1`, the Potency result is “inactive”.

Turning to `CC1(C)C(=O)N(Cl)C(=O)N1Br`, the Potency entry is “inactive”.

Consider `CC(C)(C)C1CCC(O)CC1` (stereo not given), for which the Potency result was “inactive”.

Take `CCC(C)(C)CC`: the Potency entry is “inactive”.

As for `CC(COc1ccc(C(C)(C)C)cc1)OS(=O)OCCCl` (stereo not given), the Potency result was “inactive”.

With `O=c1[nH][nH]c2ccccc12`, the Potency result was “inactive”.

With `CC1=C(O)C(=O)OC1C` (stereo not given), the Potency result was “inactive”.

With `Cc1c(Nc2ncccc2C(=O)O)cccc1C(F)(F)F`, the Potency result is “inactive”.

Consider `CC(=O)c1c(C)c([N+](=O)[O-])c(C(C)(C)C)c([N+](=O)[O-])c1C`, for which the Potency entry was “inactive”.

On to `CC(C)OC(=O)CCCCC(=O)OC(C)C`, for which the Potency entry was “inactive”.

Consider `CNCCCCOc1ccccc1Cc1ccccc1`, for which the Potency result was “inactive”.

As to `COC(=O)c1ccccc1C(=O)O`, the Potency entry is “inactive”.

`Cc1cc(O)c(Cl)cc1C`: the Potency result is “inactive”.

In the case of `Cc1ccccc1C(=O)Nc1ccc(C(=O)N2CCCC(O)c3cc(Cl)ccc32)c(C)c1` (stereo not given), the Potency entry is “inactive”.

With `CC(=O)OCC(=O)[C@H]1CC[C@H]2[C@@H]3CCC4=CC(=O)CC[C@]4(C)[C@H]3CC[C@]12C`, the Potency result was “inactive”.

For the molecule `CC(C(=O)O)c1cccc(Oc2ccccc2)c1` (stereo not given), the Potency result is “inactive”.

In the case of `CCCCOC(=O)CC#N`, the Potency result was “inactive”.

For the molecule `C=CCSSCCC`, the Potency entry is “inactive”.

With `C/C(=C\c1ccc(C(=O)O)cc1)c1ccc2c(c1)C(C)(C)CCC2(C)C`, the Potency entry was “inactive”.

In the case of `C/C=C(C)/C=C/C=C(C)C`, the Potency entry was “inactive”.

On to `C[C@]12CC[C@@H]3c4ccc(O)cc4CC[C@H]3[C@@H]1CC[C@H]2O`, for which the Potency result is “inactive”.

For the molecule `CC(C)=CC(C)(C)C`, the Potency entry is “inactive”.

Regarding `OC[C@]1(O)OC[C@@H](O)[C@H](O)[C@@H]1O`, the Potency entry is “inactive”.

Consider `CC/C=C\C/C=C\C/C=C\CCCCCCCC(=O)OCC`, for which the Potency result is “inactive”.

Consider `CCC(=O)O[C@]1(C(=O)SCF)[C@H](C)C[C@H]2[C@@H]3C[C@H](F)C4=CC(=O)C=C[C@]4(C)[C@@]3(F)[C@@H](O)C[C@@]21C`, for which the Potency result was “inactive”.

In the case of `CCNC(=O)N1CCN(CCCC(c2ccc(F)cc2)c2ccc(F)cc2)CC1`, the Potency result is “inactive”.

In the case of `NS(=O)(=O)c1ccccc1OC(F)(F)F`, the Potency entry is “inactive”.

`O=C1CCCCCCCCCCC1`: the Potency result was “inactive”.

As for `O=C(O)C1(C(=O)O)CCC1.[NH2-].[NH2-].[Pt+2]`, the Potency entry was “inactive”.

On to `CC(C)CCCCCCOC(=O)c1ccc(C(=O)OCCCCCCC(C)C)c(C(=O)OCCCCCCC(C)C)c1`, for which the Potency entry is “inactive”.

`NCCc1ccc(O)c(O)c1`: the result was inactive.

As for `C#Cc1cccc(Nc2ncnc3cc(OCCOC)c(OCCOC)cc23)c1`, the Potency result was “inactive”.

On to `CC1(C)SC(C)(C)SC(C)(C)S1`, for which the Potency result was “inactive”.

Turning to `CCOCCOCCOCC`, the Potency result was “inactive”.

For the molecule `c1cc(C(c2ccc(OCC3CO3)cc2)C(c2ccc(OCC3CO3)cc2)c2ccc(OCC3CO3)cc2)ccc1OCC1CO1` (stereo not given), the Potency entry is “inactive”.

For `CCCCN(CCC(=O)OCC)C(C)=O`, the Potency result was “inactive”.

For `CC1=C(C/C=C(\C)CCC[C@H](C)CCC[C@H](C)CCCC(C)C)C(=O)c2ccccc2C1=O`, the Potency result was “inactive”.
